Screening data as filed in PubChem.
NADH enzymes: inhibition of NAD/NADH coupling enzymes, library profiling | IC50, µM (series often up to 10 µM), without a hit: at the top dose inhibition | hit rate 0.02% among 65,000 | coupled PK/LDH NADH assays, four targets;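 active = single-dose screening hits from any of four coupled enzyme assays that gave an IC50 when retested across doses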;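 also: the DPM-DC format reads NADH fluorescence rather than 340 nm absorbance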
A340 absorber: absorbance at 340 nm. compound absorbance at 340 nm, fold over control. fold change at 10 µM. 65,000 tested, under 10 active;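 active = at 10 µM dose, initial 340 nm absorbance at least 2 fold that of control wells; inactive = change under 2 fold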;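 also: initial absorbance extrapolated from kinetic A340 decline of NADH oxidation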
Fluor 339 460: intrinsic fluorescence of library compounds, ex339/em460 – biochemical, MLSMR library, data from DPM-DC assay, artefact control, profiling panel. fluorescence fold increase at 10 µM. compound autofluorescence, ex339/em460 nm, NADH buffer; stronger effect = higher value; 1 = no-compound wells, NADH background. hit rate 5.5% among 65,000;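 active = at 10 µM, mean starting fluorescence two-fold or more over control wells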;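 also: signal is the first read of a kinetic run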
Spn DPM-DC inh: inhibitors of Streptococcus pneumoniae diphosphomevalonate decarboxylase; purified DPM-DC, PK/LDH coupled NADH fluorescence; calls only at 10 µM; hit rate 0.49% among 65,000; AID 556;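 active = the 320 compounds with the highest percent inhibition in the single-dose primary screen, excluding strongly autofluorescent ones, cut at about 32% in these data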;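 also: kinetic rate of NADH fluorescence loss reporting ADP formed by the decarboxylase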
Spn MK inh: blocks S. pneumoniae mevalonate kinase; purified MK, PK/LDH-coupled NADH absorbance 340 nm; inhibition, % at 10 µM; hit rate 0.48% among 65,000; AID 555;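 active = ranked among the strongest by inhibition in the single 10 µM screen, a fixed top-ranked set picked for dose follow-up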
Spn PMK inh: S. pneumoniae PMK inhibition; purified PMK, PK/LDH-coupled NADH absorbance 340 nm; inhibition, % at 10 µM; hit rate 0.49% among 65,000; AID 539;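 active = top-ranked compounds by inhibition in the single 10 µM screen, taking a fixed number of the strongest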;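 also: 0% = full reaction with DMSO carrier and 100% = background rate without enzyme reaction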
Active calls of the source: *; i = inactive; . = no result shown; + = active, no number. Compounds with a hit are over-represented: about 6.5% of the library has one in this group of screens.

SMILES | NADH enzymes | A340 absorber | Fluor 339 460 | Spn DPM-DC inh | Spn MK inh | Spn PMK inh
Clc1ccccc1-c1nn2c(Cn3cnc4ccccc43)nnc2s1 | 5% | 1 | 1.1 | i | 10 | 5
CCn1ncc(C2=NOC(C(=O)NCCc3ccccc3)C2)c1C (stereo not given) | 0% | 0.99 | 1.1 | i | 1 | 0
Cc1ccc(NC(=O)c2cc(NC(=O)c3ccco3)ccc2N2CCCCC2)cc1 | 2% | 1.1 | 2.1* | . | 3 | 1
CCOC(=O)CNc1c(-c2ccc(O)cc2)nc2ccccn12 | 8% | 1.1 | 3.7* | . | 1 | 15
COc1ccc(-c2c3c(=O)n(C)c(=O)n(C)c3cn2Cc2ccccn2)cc1 | 4% | 1.1 | 1.3 | i | 4 | 7
O=C(CN1CCN(C2CCCCC2)CC1)NCCC1=CCCCC1 | 22% | 1 | 1.1 | i | 61* | 4
O=C(CCc1nc2ccccc2c(=O)[nH]1)OCC(=O)N1CCN(S(=O)(=O)c2ccccc2)CC1 | 9% | 1 | 1.1 | i | 0 | 28*
Cn1c2ccccc2c2cc(C(=O)OCC(=O)N3CC(=O)Nc4ccccc43)sc21 | 7% | 1.2 | 2.1* | . | 0 | 13
COc1ccc2cc(CN(CC3COCCO3)S(=O)(=O)c3ccccc3)c(=O)[nH]c2c1 (stereo not given) | 7% | 1.1 | 1.6 | i | 11 | 11
O=C(CSc1ncnc2c1cnn2-c1ccccc1)Nc1ccc2c(c1)OCO2 | 15% | 1.1 | 1.7 | + | 12 | 2
c1ccc2sc(-c3ccc4c(c3)OCO4)nc2c1 | 12% | 1.1 | 2.1* | . | 8 | 15
Cc1nn2c(-c3cccc(NC(=O)CSc4nc5ccccc5o4)c3)nnc2c2ccccc12 | 14% | 1.1 | 1.5 | i | 15 | 6
CCN1CCN(S(=O)(=O)c2ccc(S(=O)(=O)N(CC)Cc3ccccc3)cc2)CC1 | 3% | 1 | 1.1 | i | 6 | 0
CCn1c(COc2ccccc2C)nnc1SCC(=O)N1CCCCC1 | 9% | 0.96 | 1.1 | i | 1 | 27*
CCOc1ccc(NC2=NC(C(=O)NCc3ccccc3)CC(=O)N2)cc1 (stereo not given) | 4% | 1 | 1.1 | i | 1 | 10
COc1cc(CCC(=O)N2CCN(c3ccc(N4CCOCC4)nn3)CC2)cc(OC)c1OC | 12% | 1 | 2.2* | . | 8 | 15
CCOC(=O)c1snc2c(=O)[nH]cnc12 | 7% | 1.1 | 3.7* | . | 4 | 10
CCOc1cc(C#N)c(NC(=O)c2cccnc2)cc1OCC | 8% | 1 | 1.1 | i | 0 | 25*
COc1ccc(C(=O)N2CCN=C2SCc2cccnc2)cc1OC | 3% | 1 | 1.1 | i | 8 | 0
COc1ccc(-c2cc(C(F)F)n3ncc(C(=O)N4CCN(C(=O)c5ccco5)CC4)c3n2)cc1 | 14% | 1.1 | 2.1* | . | 11 | 17
COC(=O)CSc1nc2sc3c(c2c(=O)n1C1CCCCC1)CCN(C)C3 | 13% | 1.1 | 2.5* | . | 1 | 3
COc1ccc(-c2cc(N3CCCC3)n3ncnc3n2)cc1 | 4% | 1 | 1.2 | i | 8 | 11
O=C(O)CCn1c(-c2ccccc2)cc2c1CCCC2=O | 3% | 1.1 | 1.1 | i | 3 | 7
COc1cc(NC(=O)c2ccccc2Cl)c(OC)cc1NC(=O)CN1CCOCC1 | 4% | 1 | 1.1 | i | 6 | 5
Cc1nn(-c2ccccc2)c2c1C(O)n1c(nc3ccccc31)S2 (stereo not given) | 6% | 1 | 1 | i | + | 10
SMILES | NADH enzymes | A340 absorber | Fluor 339 460 | Spn DPM-DC inh | Spn MK inh | Spn PMK inh
O=C(NCc1ccccn1)C1CCN(S(=O)(=O)N2CCCC2)CC1 | 1% | 0.99 | 1.1 | i | 3 | 0
Cn1c(C(=O)OC(C(=O)NC2CCCCC2)c2ccncc2)cc2sccc21 (stereo not given) | 2% | 1 | 1.1 | i | 1 | 6
COc1ccc(C(O)Cn2c(=N)n(CCCN(C)C)c3ccccc32)cc1 (stereo not given) | 8% | 1 | 0.99 | + | 0 | 8
COc1cccc(CNC(=O)c2ccccc2N)c1 | 6% | 1 | 3.9* | . | 7 | 5
c1cc(-c2nnc(-c3ccncc3)o2)ccn1 | 2% | 1 | 1.1 | i | 7 | 0
O=C(Nc1ccccc1)N(C1=NCCC1)c1ccc(OC(F)F)cc1 | 1% | 0.99 | 1.1 | i | 0 | 4
CCOC(=O)C1CCN(Cc2ccc(C(=O)OC)cc2)CC1 | 6% | 1 | 1 | i | 60* | 8
Cc1cc(N2CCN(C(=O)c3ccco3)CC2)n2nc(C)c(-c3ccc(Cl)cc3)c2n1 | 17% | 1.1 | 3.7* | . | 15 | 19
CCOc1ccc2[nH]c(=O)c(C(c3nnnn3CC3CCCO3)N3CCc4ccccc4C3)cc2c1 (stereo not given) | 8% | 1 | 1.9 | i | 6 | 28*
Cc1cc(N2CCCC2)nc(-c2ccccc2O)n1 | 14% | 0.98 | 2.6* | i | 7 | 15
CCCC(=O)N(Cc1cc2cc(C)ccc2[nH]c1=O)c1ccccc1OC | 2% | 1.1 | 1.3 | i | 3 | 3
c1coc(CNc2ncnc3nc[nH]c23)c1 | 5% | 1 | 1.1 | i | 14 | 0
Cc1oc2c(CN3CCOCC3)c(O)ccc2c(=O)c1-c1ccccc1 | 7% | 1.1 | 3.9* | . | 4 | 9
O=C(NC1CCCC1)c1ccc(S(=O)(=O)N2CCCC2)cc1 | 2% | 1 | 2.1* | i | 6 | 11
Cc1cc(NC(=O)c2cc(-c3cccnc3)nc3c(C)c(C)ccc23)no1 | 3% | 1.1 | 2.9* | i | 3 | 5
CC1=C(C(=O)OCC2CCCO2)C(c2ccccc2)NC(=O)N1 (stereo not given) | 8% | 1 | 0.9 | i | 5 | 6
Cc1ccccc1CS(=O)(=O)CCC(=O)N1CCN(c2ccc(N3CCOCC3)nn2)CC1 | 5% | 0.98 | 3.4* | . | 2 | 14
CCCCn1c(Cl)nc2c1c(=O)n(C)c(=O)n2C | 18% | 1 | 1.1 | i | 40* | 15
CC1Cn2c(nnc2-c2ccccc2O)S1 (stereo not given) | 0% | 1 | 1.1 | i | 0 | 0
Cc1cc(N2C(=O)C3C4c5ccccc5C(c5ccccc54)C3C2=O)no1 (stereo not given) | 2% | 1 | 1.1 | i | 2 | 1
CCn1c(=O)cc(SCC(=O)NCCCN2CCN(c3ccccc3F)CC2)c2ccccc21 | 6% | 1.1 | 1.2 | i | 5 | 14
CC1(C)CC(=O)c2cnc(N3CCN(c4ccccc4)CC3)nc2C1 | 4% | 1 | 1.2 | i | 5 | 6
C1=C(c2ccc(-c3ccccc3)cc2)Nc2ncnn2C1c1ccco1 (stereo not given) | 9% | 1.1 | 3.9* | . | 8 | 10
COCCN1CCn2c(nc3cc(NC(=O)NC4CCCCC4)ccc32)C1 | 9% | 1 | 3.7* | . | 9 | 8
O=C(NCc1ccccc1)N(Cc1nc2ccccc2c(=O)[nH]1)C1CCCC1 | 8% | 1 | 3.8* | . | 10 | 5
